How the values were obtained:
Conditions in all cases: concentration: 10 µM; 24 h
HCC1569 [1] = test: cell number relative to DMSO (% of DMSO); higher = more cells (less growth inhibition / toxicity)
In short: (§1)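 Six fields per well were imaged at ×10 after the cells were fixed in 3.7% formaldehyde and stained with a rabbit anti-H1.0 antibody, an AlexaFluor 647 secondary and DAPI. The HCC1569 and TDF cells had been plated at 800 per well in 384-well plates (RPMI, 10% FBS) and treated in triplicate with compounds at 10 µM for 24 h at 37 °C. The values are the median of replicates of H1.0 nuclear intensity or cell number, as percent of the plate control. Smoothing for positional effects was applied to HCC1569 data.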

TDF [2] = test: as above
In short: as §1

TDF [3] = test: H1.0 immunofluorescence intensity relative to DMSO (% of DMSO); higher = stronger H1.0 induction, active = 120 or more
In short: as §1

HCC1569 [4] = test: H1.0 immunofluorescence intensity relative to DMSO (% of DMSO); higher = stronger H1.0 induction, active = 140 or more
In short: as §1
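For H1.0 immunofluorescence intensity relative to DMSO in this document: TDF is a line of transformed human dermal fibroblasts of mesenchymal origin.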
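For cell number relative to DMSO in this document: TDF denotes transformed human dermal fibroblasts of mesenchymal origin.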

Row | SMILES | cell number (HCC1569 [1]) | cell number (TDF [2]) | H1.0 immunofluorescence intensity (TDF [3]) | H1.0 immunofluorescence intensity (HCC1569 [4])
1 | COc1cc(C=CC(=O)c2ccc(O)cc2O)ccc1O [Homobutein] | 95.5 | 101 | 92 (inactive) | 100 (inactive)
2 | O=C(NO)c1cccc(C(=O)NCCc2ccccc2)c1 [N1-hydroxy-N3-phenethylisophthalamide] | 105 | 88 | 90.4 (inactive) | 101 (inactive)
3 | COc1ccnc(CS(=O)c2nc3cc(OC(F)F)ccc3[n-]2)c1OC.O.[Na+] (stereo not given) | 104 | 92.8 | 95.7 (inactive) | 100 (inactive)
4 | CC(O)C(O)C1CNc2[nH]c(N)nc(=O)c2N1.Cl.Cl [(6R)-5,6,7,8-Tetrahydro-L-biopterin hydrochloride] | 105 | 110 | 89.2 (inactive) | 103 (inactive)
5 | Cc1c(OCC(F)(F)F)ccnc1CS(=O)c1nc2ccccc2[nH]1 (stereo not given) [Lansoprazole] | 96.3 | 108 | 90.1 (inactive) | 104 (inactive)
6 | COC(=O)c1ccccc1O [Methyl salicylate] | 100 | 104 | 92.2 (inactive) | 113 (inactive)
7 | CCN(CC)CC#CCOC(=O)C(O)(c1ccccc1)C1CCCCC1.Cl (stereo not given) [Oxybutynin Chloride] | 101 | 101 | 94.5 (inactive) | 97.4 (inactive)
8 | CC(ONC(=O)c1cc(C(F)(F)F)cc(C(F)(F)F)c1)C(=O)Nc1ccc(Cl)cc1 (stereo not given) | 85.2 | 93.3 | 103 (inactive) | 144 (active)
9 | CN1CCc2cc3c(cc2C(=O)Cc2ccc4c(c2C1)OCO4)OCO3 [Protopine] | 99.4 | 108 | 97.6 (inactive) | 92.4 (inactive)
10 | Cc1cc(C(C)(C)C)c(O)c(C)c1CC1=NCCN1.Cl [Oxymetazoline hydrochloride] | 104 | 107 | 93.9 (inactive) | 94.9 (inactive)
11 | O=C1Nc2ccccc2C1=C1Nc2ccccc2C1=O [Indirubin] | 97.2 | 94.7 | 105 (inactive) | 102 (inactive)
12 | O=C(O)Cc1c[nH]c2ccccc12 [Indole-3-acetic acid] | 100 | 102 | 94.5 (inactive) | 84.8 (inactive)
13 | CC12C=CC(=O)C=C1CCC1C2C(O)CC2(C)C1CCC2(O)C(=O)CO (stereo not given) [Prednisolone] | 100 | 99.4 | 84.9 (inactive) | 115 (inactive)
14 | COc1cc2c(c(OC)c1OC)-c1c(cc(OC)c(OC)c1OC)C[C@](C)(O)[C@@H](C)C2 | 100 | 108 | 101 (inactive) | 100 (inactive)
15 | O=C(OC1CC2CC3CC(C1)N2CC3=O)c1c[nH]c2ccccc12 (stereo not given) [Dolasetron] | 99.1 | 84.3 | 102 (inactive) | 105 (inactive)
16 | O=c1cc(-c2ccccc2)oc2cc(O)cc(O)c12 [Chrysine] | 101 | 99.8 | 93.8 (inactive) | 92.7 (inactive)
17 | Cc1ccc(F)c(NC(=O)Nc2ccc(-c3cccc4[nH]nc(N)c34)cc2)c1 | 92.4 | 90.1 | 101 (inactive) | 101 (inactive)
18 | CN(C)[C@@H]1CCc2[nH]c3ccc(NC(=O)c4ccc(F)cc4)cc3c2C1.Cl | 99.2 | 90.8 | 94.9 (inactive) | 114 (inactive)
19 | COc1cc2ncnc(Nc3ccc(OCc4ccccc4)cc3)c2cc1OC [EGFR/ErbB-2 Inhibitor] | 88.7 | 92.5 | 103 (inactive) | 121 (inactive)
20 | O=C(O)CCC(=O)c1ccc(-c2ccccc2)cc1 [Fenbufen] | 101 | 103 | 92.2 (inactive) | 119 (inactive)
21 | N#CCCc1ccc2c(c1)-c1[nH]c3ccc([N+](=O)[O-])cc3c1CC(=O)N2 [Alsterpaullone,                   2-Cyanoethyl] | 63.2 | 32.7 | 112 (inactive) | 113 (inactive)
22 | c1ccc(-c2n[nH]c3c2oc2ccccc23)cc1 | 101 | 103 | 94.2 (inactive) | 126 (inactive)
23 | CC(O)C(=O)C1=Nc2c([nH]c(N)nc2=O)NC1 (stereo not given) [Sepiapterin] | 105 | 113 | 97.4 (inactive) | 99.1 (inactive)
24 | CC1c2cccc(O)c2C(O)=C2C(=O)C3(O)C(O)=C(C(N)=O)C(=O)C(N(C)C)C3C(O)C21.Cl (stereo not given) [Doxycycline hydrochloride] | 96.5 | 107 | 96.9 (inactive) | 105 (inactive)
25 | CC1(C)CC=C(c2cnc3ccccc3c2)c2cc(C(=O)Nc3ccc(C(=O)O)cc3)ccc21 | 99.8 | 99.3 | 97.3 (inactive) | 96.8 (inactive)

From the supplement of paper PMC7156485
